Measured values reported in PubChem BioAssay AID1347426 (Functional Genomics Laboratory (NCATS/FGL), 2020).
The whole screen tested about 31,000 sequences, of which about 1,400 (4.5%) were called active.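 The calls were made as follows: active = median seed-adjusted z-score above 1 or below -1; inactive = the rest.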 The sample as a whole holds a higher share of actives than the screen did.

assay: Novel Modifiers of Survival Motor Neuron (SMN) Protein: Gene Identification via Genome-wide siRNA Screen; settings: HEK293T SMN2-luciferase reporter, siRNA knockdown, 72 h; actives lie on both sides;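 also: luminescence tracks full-length SMN protein made from the SMN2 reporter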
Procedure, shortened: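 HEK293T cells stably expressing an SMN2 splicing/cDNA-luciferase reporter were reverse-transfected with a druggable-genome siRNA library and read by luminescence at 72 hours; hits defined by MAD score above 1.0 or below -1.0.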

| Sequence | median seed-adjusted z-score |
| --- | --- |
| CCCUCUCACCAUUACUUCATT against CRYAB | 0.354 (inactive) |
| GUGCCACCGGAGCUAGUAATT against KCNK4 | -0.446 (inactive) |
| AGCAGGAUAUGAUCCGGAATT against SEC14L4 | -0.714 (inactive) |
| GACAGGUACUUCUAAGUCATT against AHSA1 | 0.489 (inactive) |
| GGAAGGAUAUUACACCUAUTT against MMP24 | -1.28 (active) |
| GGAUGUUUCCUACCUAUAUTT against FOLR1 | -1.31 (active) |
| GGACUGCUUCAUAUACUGATT against GLT8D1 | 1.22 (active) |
| CCUGCCCAAUGUGACCUUUTT against MRC2 | -1.34 (active) |
| GAUCAAAUAUGACUUCCUATT against GPR103 | 0 (inactive) |
| GGGUAGGUGAUAUCCAUAUTT against ZBTB5 | 0.314 (inactive) |
| GGAGGGAUGGUUACUGUUATT against TOX4 | 0 (inactive) |
| GACUUACCUUCUGAGCAUATT against ZNF792 | 0 (inactive) |
| GCAGCGACCUUUCAGAACATT against SALL1 | -0.526 (inactive) |
| GGUAAUGCUUUAUUCCAAATT against ZNF677 | -0.441 (inactive) |
| CUCCUAUAAGAAAUCAAUATT against FLVCR1 | 0.197 (inactive) |
| UCCACUGACUCGUAAAGUUTT against PROK2 | -0.00826 (inactive) |
| CAGUCACUGCACUACAGAATT against ATF7 | 0.903 (inactive) |
| UCAACCUCAUGGACUUUAATT against SLC5A5 | 1.01 (active) |
| GACUCUAUGCUGAUAAUGATT against ADIPOQ | 0.557 (inactive) |
| CGGCCCUCCUCUGAAAAGATT against POU4F2 | 1.46 (active) |
| GAAUUGACAAUCUCAUAGATT against MCCC2 | -0.0566 (inactive) |
| CCAUUAACCACAUACCAGATT against TLR7 | 0.189 (inactive) |
| GGAUGAGAACAUUAAAACATT against COQ3 | 0.426 (inactive) |
| CGUCUGACUUCGCUAGCAATT against HOXD11 | -0.185 (inactive) |
| GUACGUCCAUUAUGGAGAATT against GPR82 | -0.83 (inactive) |
| GCUUUACCUUGGACCUGAATT against MPL | -0.0153 (inactive) |
| GCAAGAUGCAUGCUCAUGATT against ZNF142 | 0.111 (inactive) |

| Sequence | median seed-adjusted z-score |
| --- | --- |
| AGAUCUGCAUGAAACAACATT against VPS16 | 0.306 (inactive) |
| GUGCCUUGCUAUUCUAAGATT against NEUROD1 | 0 (inactive) |
| CCAUCGUGGUAGAUCCGUUTT against CBL | -0.417 (inactive) |
| GUUUGAGUGUGACACCUGUTT against ZNF71 | -0.0193 (inactive) |
| CCAUCAUGCUUGAUCGGGATT against SLC4A4 | 0.43 (inactive) |
| CAAGCGGACCAGGACCUAUTT against CSDC2 | -0.321 (inactive) |
| ACAUGCAGCUGGUAAGGAUTT against MFSD4 | -1.89 (active) |
| GAUCUACCCUGCUCACGAUTT against ETHE1 | 0 (inactive) |
| GACGACUUCUUGAACAGAATT against ZNF207 | -3.1 (active) |
| CGUUUAACGUGGUGCUGUUTT against GPR32 | -1.2 (active) |
| GCCUGACCCGUGAGACAAATT against THY1 | -1.1 (active) |
| CUCAAUCCAUAGUAAGUAUTT against ZNF678 | 0.172 (inactive) |
| ACUCUAUCCUUGCUUUGCATT against ZNF219 | 0.127 (inactive) |
| ACAUGUUUUUAGAAUUGCUTT against TST | 0 (inactive) |
| CAAUGAACACUACUAACCATT against IL31RA | 0.36 (inactive) |
| CAGUAGCAGUGGAAUGGGATT against RBMX | 0.0941 (inactive) |
| CACUGAAGCUGUACAACAATT against TSHR | 0.851 (inactive) |
| AGAUUAUCAUAUUGGGUGATT against RAB7B | 0 (inactive) |
| GGAGGAUCUUGUACCCAGATT against PNKP | -0.0563 (inactive) |
| GGAGUUCGCAAAAUCGUCATT against NRK | 0.0687 (inactive) |
| GAAUUCAGCAUGACCGAUATT against GABPA | 1.43 (active) |
| GCAUGUCCCGAAAACAAGATT against KLF7 | 0.393 (inactive) |
| GCUCCGAAGUGGUGAUCAATT against CHRM1 | 1.1 (active) |
| GGCUUUCAUUGAGCAGGAATT against ATP6V1E2 | -0.162 (inactive) |
| GGAGAAAACCUUCGAGCAGTT against NKX6-2 | 0.101 (inactive) |
| GCGGUAAACUCGACACGUUTT against MARK3 | 0.271 (inactive) |
| ACAUCUCACGGAUCCUUAATT against PAX4 | 0.0811 (inactive) |
